This is an account of results in PubChem BioAssay (Tox21).

Each structure is given as a SMILES string. Results filed as inconclusive are left out. Entries that show only a call come without a potency. Active and inactive are the calls of the source. Calls come from the whole dose curve; as a rule, active = well fitted cell-killing curve with a large enough effect in the repeat runs; inconclusive = weak or mixed curves, or effect the other way; inactive = flat fitted curve, though single readings scatter.

The nature of this test: qHTS assay to identify small molecule antagonists of the constitutive androstane receptor (CAR) signaling pathway - cell viability counter screen (AID 1224837). Note: nearly all actives have a fitted effect of over 45% in size. The conditions noted are these: HepG2-CYP2B6-hCAR viability, CellTiter-Fluor, 23 h, co-treated with 50 nM CITCO; series mostly up to 92.4 µM. From the text:
National Center for Advancing Translational Sciences [NCATS]
NIH Chemical Genomics Center [NCGC]
U.S. Environmental Protection Agency [EPA]
National Institutes of Environmental Health Sciences [NIEHS]
National Toxicology Program [NTP]
U.S. Food and Drug Administration [FDA]
The constitutive androstane receptor (CAR) is a nuclear receptor which regulates multiple drug metabolizing enzymes (DMEs) and transporters. Activating CAR will generally increase the transcription and subsequent translation of CYP2B6 and CYP3A4. These two DMEs represent about 50% of the drug metabolizing potential in the body. When CAR is deactivated, the metabolizing potential in the body will decrease, subsequently increasing the toxicity in the body or lowering the therapeutic potential of a pro-drug. Recently, there have also been studies performed indicating CARs role in energy metabolism and cancer therapy. Therefore, inhibiting CARs activity could have a potential effect on diabetes and cancer. Identifying environmental toxins and compounds which modulate CAR, through the use of the Tox21 10K compound collection, will be an important step in determining the toxicity and potential therapeutic effects these factors will have on the human body. To differentiate true CAR antagonists from cytotoxic substances, the assay is multiplexed with a cell viability assay.
Tox21 Assay Protocol Summary:
A double-stable (hCAR and CYP2B6-2.2kb) transfected cell line, derived from human hepatoma (HepG2) cells, was utilized for the duration of the quantitative high-throughput screens. The HepG2-CYP2B6-hCAR cells were dispensed at 2500 cells/4 uL/well in 1536-well white solid bottom plates using a Multidrop Combi. After the assay plates were incubated at 37 C/5% CO2 for 4 hrs, 23 nL of compounds at 15 concentrations (from 5-48 columns) or positive control (from 1 to 4 columns) were transferred to the assay plates using a Pintool station. One uL of CITCO (final concentration = 50 nM) was added, using a Flying Reagent Dispenser, inside each well. After a 23 hr incubation period at 37 C/5% CO2, 1 uL of CellTiter-Fluor reagent was added into each well of the assay plates using a Flying Reagent Dispenser. The fluorescence intensity in the plates was then measured using a ViewLux plate reader.
For orientation: Quantitative high-throughput screening tests each substance at several concentrations.
In the case of `CCNc1cccc(C)c1`, the Potency entry was “inactive”.

Regarding `CC(=O)OCc1ccco1`, the Potency entry was “inactive”.

As for `CN/C(=C\[N+](=O)[O-])NCCSCc1csc(CN(C)C)n1`, the Potency entry is “inactive”.

For `CC(=O)OCCOC(C)=O`, the Potency entry is “inactive”.

Turning to `CCCCCCCCCCCCCCCCO`, the Potency entry is “inactive”.

For the compound `CC1(C)OC[C@@H]2O[C@@]3(C(=O)O)OC(C)(C)O[C@H]3[C@@H]2O1`, the Potency entry is “inactive”.

With `CC1(C)CC(N)CC(C)(CN)C1` (stereo not given), the Potency entry was “inactive”.

As to `CCCCOC(=O)c1ccc(N)cc1`, the Potency result was “inactive”.

Regarding `Cc1ccc2ncccc2c1`, the Potency result was “inactive”.

`COCCOC(=O)c1ccccc1C(=O)OCCOC`: the Potency entry was “inactive”.

In the case of `C[C@]12CC[C@@H]3c4ccc(O)cc4CC[C@H]3[C@@H]1C[C@@H](O)[C@@H]2O`, the Potency entry is “inactive”.

With `CC(C)CCCCCCCOC(=O)CCCCC(=O)OCCCCCCCC(C)C`, the Potency entry is “inactive”.

Take `CNC(=O)Oc1ccc2c(c1)[C@]1(C)CCN(C)[C@@H]1N2C`: the Potency entry is “inactive”.

As to `C=C(C)[C@H]1CC=C(C)C(=O)C1`, the Potency entry is “inactive”.

On to `O=C(O)c1ccccc1C(=O)O`, for which the Potency entry was “inactive”.

Regarding `CCCCC(C=O)CC` (stereo not given), the Potency entry is “inactive”.

Take `CCO[Si](CCCN)(OCC)OCC`: the Potency result is “inactive”.

For the compound `OCc1ccccc1`, the Potency entry is “inactive”.

Take `C=C(C)C(=O)OCC(C)C`: the Potency result was “inactive”.

`Cc1ccc(C(C)C)c(O)c1`: the Potency entry is “inactive”.

For `CC1(C)S[C@@H]2[C@H](NC(=O)COc3ccccc3)C(=O)N2[C@H]1C(=O)O`, the Potency entry was “inactive”.

As for `CC1(C)NC(=O)NC1=O`, the Potency entry was “inactive”.

`NC(=S)NNC(N)=S`: the Potency entry is “inactive”.

With `CC(=O)Oc1ccc(C)cc1`, the Potency result is “inactive”.

As to `CCc1ccccc1CC`, the Potency entry is “inactive”.

With `C=CCCCCCCCCC(=O)O`, the Potency result is “inactive”.

As to `CNC(=S)N(C)C`, the Potency entry is “inactive”.

`COc1ccc(C)cc1N`: the Potency entry was “inactive”.

Consider `CC(C)=CCl`, for which the Potency result is “inactive”.

Take `CN(C)c1ccc(O)c2c1C[C@H]1C[C@H]3[C@H](N(C)C)C(=O)C(C(N)=O)=C(O)[C@@]3(O)C(=O)C1=C2O`: the Potency result was “inactive”.

Take `COCCCN`: the Potency entry was “inactive”.

With `CCOCCOCCOCCO`, the Potency entry is “inactive”.

On to `COc1ccc(N)c(C)c1`, for which the Potency result was “inactive”.

Regarding `COC(=O)c1cccnc1`, the Potency result was “inactive”.

For the compound `Nc1ccc(Cl)c(N)c1`, the Potency entry was “inactive”.

Consider `CN1C(=O)CC[C@H]1c1cccnc1`, for which the Potency result was “inactive”.

In the case of `CCNC(=S)NCC`, the Potency entry was “inactive”.

As for `C[Si]1(C)O[Si](C)(C)O[Si](C)(C)O[Si](C)(C)O1`, the Potency result is “inactive”.

As for `O=C(O)CCCCCCCCC(=O)O`, the Potency entry was “inactive”.

For `C=CC(C)CCCC(C)(C)O` (stereo not given), the Potency entry was “inactive”.
